# Source: PubChem BioAssay
# Compounds with a hit are over-represented: about 3.1% of the library has one in this group of screens.
# GSIS activator: GLuc luminescence reporter in INS-1E cells, primary screen for activators of glucose-dependent secretion of insulin | activation, % at 16.6 µM | INS-1E GLuc reporter insulin secretion, 2-3 h | 0.61% of 370,000 active;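 active = lowest replicate activation of at least 40%, so every replicate reaches that level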;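 note: 0% = median of neutral control wells and 100% = median of IBMX positive control wells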
# miR-122 sensor: blocks miR-122 activity in Huh7 sensor cells. Huh7 miR-122 Renilla luciferase sensor, 48 h; neutral wells = 0, positive control = 100. activation (reporter increase), % at 12.5 µM. 0.3% of 340,000 active;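 active = mean replicate activation score at least 90 and every replicate individually at or above 90; inconclusive = only one of the two criteria met; inactive = neither criterion met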;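 note: higher luciferase means less miR-122 activity so hits act as miR-122 inhibitors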
# C2C12 statin: protects C2C12 myotubes from simvastatin toxicity | ATP luminescence, 48 h; scaled: DMSO 0, geranylgeraniol control 100 | rescue of ATP level, % at 7.49 µM | 0.78% of 330,000 active | AID 602340;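 active = mean ATP rescue above about 67%, or every replicate alone reaching that limit, limit read from the data, passing the limit was not always enough; inconclusive = no clear call, values can overlap the other calls; inactive = mean under the limit and some replicate under it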;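 note: myotubes were challenged with 10 µM simvastatin during compound exposure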
# HIV Env fusion: inhibitors of HIV Env-mediated cell fusion; HeLa-JRFL Env/CEM21 cell fusion, luciferase; 1.1% of 360,000 active; AID 651610; inhibition, % at 12.3 µM;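 active = mean replicate inhibition score of at least 50 and every replicate individually at or above 50; inconclusive = only one of the two criteria met; inactive = mean below 50 and not all replicates reaching 50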;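 note: 0% = plate neutral controls and 100% = maraviroc near 300 nM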
# EWS-Fli inh: blocks EWS/Fli oncoprotein-driven transcription; AID 651661; A673 NR0B1-luciferase reporter, viability-normalised; 0.67% of 350,000 active; inhibition, % at 12.6 µM;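 active = mean inhibition of at least 50% after viability correction, with every replicate also passing that limit; inconclusive = mean reaches 50% but only one of two replicates passes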;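 note: firefly luciferase signal divided by Alamar Blue viability fluorescence both relative to DMSO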
# PAX8 inh HTS: inhibitors of PAX8 transcriptional activity in RMG-I cells; RMG-I TPO-luciferase reporter, SteadyGlo, 24 h; inhibition, % at 12.6 µM; 1.2% of 360,000 active;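 active = mean replicate inhibition at least 60% with every replicate also reaching 60%; inconclusive = only one of the two criteria is met; inactive = mean below 60% and not all replicates reaching 60%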;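 note: luciferase light reporting Pax8 driven TPO promoter activity; plate controls were median of neutral control wells for no effect and mitoxantrone controls for full effect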
# Numbers without * were called inactive; ? = inconclusive; / = no result shown; [ ] = another dose, or the depositor's remark.
SMILES,GSIS activator,miR-122 sensor,C2C12 statin,HIV Env fusion,EWS-Fli inh,PAX8 inh HTS
COCC(=O)N(C)C[C@H]1Oc2ncc(C#CCC3CCCC3)cc2C(=O)N([C@@H](C)CO)C[C@H]1C,14,-2[16.7 µM],0,-15[16.7 µM],6,/
N#CCC(=O)N/N=C/c1cn(Cc2cccc3ccccc23)c2ccccc12,30,-6,-67,-118,53*,26
Cc1nnc(NC(=O)C2CCCN(S(=O)(=O)Cc3ccccc3)C2)s1 (configuration not stated),/,-6,120*,/,/,/
C=CCc1ccccc1Oc1cc(F)nc(N)n1,4,5,-6,1,8,24
CCN1CCN(CCNC(=O)c2ccc(/C=C3\Sc4ccccc4N(Cc4ccccc4F)C3=O)cc2)CC1,135,/,/,6,10,0
CCCNC(=O)C[C@@H]1C[C@H]2c3cc(NC(=O)c4cccnc4)ccc3O[C@H]2[C@H](CO)O1,-4,1[16.7 µM],1,71*[16.7 µM],-3,2
COC(=O)c1sc(NC(=O)c2cccc([N+](=O)[O-])c2)c(C(N)=O)c1C,78*,0,/,2,/,7
COc1ccc(/C(C)=N/NC(=O)Cn2nc([N+](=O)[O-])cc2C)cc1,51*,/,/,-20,1,-20
O=C(CCCn1c(=S)[nH]c2cc3c(cc2c1=O)OCO3)N1CCN(c2ccc(Cl)cc2)CC1,/,/,/,99*,/,29
C=CCN=C1NN=C(c2cc(C)n(CC=C)c2C)CS1,14,/,/,46,80*,15
COc1ccccc1C(=O)NC(=S)Nc1ccc2[nH]c(=O)[nH]c2c1,45*,-6,-1,-1,-23,-47
CN(C)S(=O)(=O)c1ccc(C(=O)Nc2nnc(SCC(=O)N3CCOCC3)s2)cc1,28,-3,-8,-11,-13,-29
O=C(c1cccc(F)c1)N1CC2(C1)[C@H](c1ccccc1)[C@@H](CO)N2C(=O)C1CCOCC1,-1,/,/,/,1,/
Cc1ccc(NS(=O)(=O)c2cc(C(=O)NCCSC3CCCCC3)ccc2C)cc1,-28,122*,19,55*,/,/
O=[N+]([O-])c1cccc(-c2nnc(-c3ccc4c(c3)OCO4)o2)c1,10,/,/,-33,-97,144*
CCS(=O)(=O)c1ncc(Cl)c(C(=O)Nc2ccc(S(=O)(=O)N3CCCC(C)C3)cc2)n1 (configuration not stated),12,5,-602,57*,/,102*
CCS(=O)(=O)Nc1ccc2c(c1)C(=O)N(C)C[C@@H](OC)[C@@H](C)CN(C(=O)CN(C)C)[C@@H](C)CO2,2,0[16.7 µM],-11,/,-2,/
CCCCCCCCN1[C@@H](CC(C)=O)c2cc(C(F)(F)F)ccc2S1(=O)=O,-41,15,1,61*,3,-4
Cc1cc(C)c2cc(CN(CC3CCCO3)C(=S)NCc3ccco3)c(=O)[nH]c2c1 (configuration not stated),-22,26,/,-13,13,7
C/C=C/c1cnc2c(c1)C(=O)N([C@@H](C)CO)C[C@H](C)[C@@H](CN(C)C(=O)C1CCOCC1)O2,25,-9[16.7 µM],9,/,-6,1
COc1ccc(C(=O)Nc2ccc3c(c2)OC[C@H](C)NC[C@@H](C)[C@H](OC)CN(C)C3=O)cc1,-1,17[16.7 µM],-4,19[16.7 µM],-3,/
C[C@@H]1CN([C@H](C)CO)C(=O)c2cc(NS(=O)(=O)c3ccc(Cl)cc3)ccc2O[C@@H](C)CCCCO[C@H]1CN(C)C(=O)Nc1ccc(F)cc1,-11,-16[16.7 µM],/,-217[16.7 µM],2,67*
C[C@@H]1CN([C@H](C)CO)C(=O)c2cc(NS(=O)(=O)c3ccc(Cl)cc3)ccc2O[C@@H](C)CCCCO[C@@H]1CN(C)S(=O)(=O)c1ccccc1,-38,10[16.7 µM],/,-41[16.7 µM],4,23
O=C(C[C@@H]1C=C[C@@H](NC(=O)Nc2ccc(C(F)(F)F)cc2)[C@H](CO)O1)NCCN1CCCC1,5,/,-5,-8[16.7 µM],-16,6
CCCN1[C@H](C(=O)NCCOC)[C@@H](CO)[C@@H]2Cn3c(ccc(-c4cccc(C(=O)N(C)C)c4)c3=O)[C@@H]21,7,0[16.7 µM],12,/,-2,-14
SMILES,GSIS activator,miR-122 sensor,C2C12 statin,HIV Env fusion,EWS-Fli inh,PAX8 inh HTS
CC(C)CC#Cc1ccc2c(c1)O[C@H](CN(C)C(=O)Cc1ccccc1)[C@H](C)CN([C@@H](C)CO)S2(=O)=O,-8,-12[16.7 µM],-26,52[16.7 µM],10,/
Cc1nn(C)c(Cl)c1NC(=O)OCc1ccc(Cl)cc1Cl,/,-16,-9,73*,/,14
COc1ccc(CNCCC(c2ccccc2)c2ccc3c(c2)OCO3)cc1 (configuration not stated),13,16,-46,/,28,/
O=C(C1CCCC1)N1CC(=O)N2[C@H](C1)[C@@H](c1ccc(C#CCc3ccccc3)cc1)[C@@H]2CO,-2,/,/,/,-2,/
COCCNC(=O)C[C@H]1CC[C@@H](NS(=O)(=O)c2ccc(C)cc2)[C@H](CO)O1,8,/,-2,8[16.7 µM],9,6
COc1cccc(Nc2nc(C(N)Cc3ccccc3)cs2)n1 (configuration not stated),/,-3,-4,-51,8,14
Cc1ccc(-c2ccc3c(c2)O[C@@H](CN(C)C(=O)C2CCCCC2)[C@H](C)CN([C@H](C)CO)S3(=O)=O)cc1,-15,13[16.7 µM],-101,60*[16.7 µM],38,/
CCOc1ccc(C(=O)Nc2ccc(NC(=O)c3cccs3)cc2)cc1[N+](=O)[O-],104*,-4,/,-164,/,-8
CC(=O)Nc1ccc(S(=O)(=O)Nc2ccc3c(c2)n(C)c(=O)n3C)c(C)c1,98*,156*,9,-36,20,1
O=C(Nc1ccc(F)cc1)N1CC(=O)N2[C@H](CO)[C@@H](c3ccc(-c4ccccc4)cc3)[C@@H]2C1,-20,/,/,/,60*,-8
CCOC(=O)c1c[nH]c(=S)n(-c2ccccc2)c1=O,-1,2,-2,-19,12,-12
COc1cc(OC)c(OC)cc1CCC(C)NC(=O)Cc1ccccc1 (configuration not stated),44*,/,-7,12,5,17
Cc1cccc(NC(=O)c2nc[nH]c2C(=O)NCCCCNC(=O)c2[nH]cnc2C(=O)Nc2cccc(C)c2)c1,-6,-2,-19,70*,22,4
C[C@H](CO)N1C[C@H](C)[C@H](CN(C)C(=O)Nc2ccc(C(F)(F)F)cc2)OCCCC[C@H](C)Oc2ccc(NS(=O)(=O)c3ccc(F)cc3)cc2C1=O,20,5[16.7 µM],/,59*[16.7 µM],6,72*
COc1ccc2c(c1)CCc1c(C(=O)NCCc3ccc(OC)c(OC)c3)noc1-2,/,-5,5,59*,/,/
N#C/C(=C\c1ccc([N+](=O)[O-])o1)c1nc2ccccc2[nH]1,-1,/,/,-141,59*,32
CC(C)(C)c1ccc(/C=C(\c2nc3ccccc3[nH]2)S(=O)(=O)c2ccccc2)cc1,/,-3,41,/,/,/
CS(=O)(=O)N(CC(=O)NCc1ccccc1)C1CCCCC1,/,-9,120*,/,/,/
C[C@@H]1CCCCO[C@@H](CN(C)Cc2ccc(C(F)(F)F)cc2)[C@H](C)CN([C@@H](C)CO)C(=O)c2cc(NC(=O)Cc3ccccc3)ccc2O1,-12,-22[16.7 µM],49,?,14,81*
